Data published in PubChem BioAssay.
Several values for one entry are separate records, joined by “and”; a condition that tells them apart may be missing. Equal values may be shown once. Activity calls are given as the source filed them.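 How the source made its calls, unless noted: active means inhibition at or above 50% relative to wild type and mutant plate controls; inactive means inhibition below 50%.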

Tests used:
[1] = inhibitors of TNFa-induced NFkB p65 translocation, primary screen, imaging, HUVEC, MLSMR starter and 10KST1 sets (AID 438;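 active means inhibition above 20% together with a positive visual image hit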;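 further: compound added about 3h40 before a 20 min TNFalpha stimulation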;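 on inhibition: signal is the nuclear over cytoplasmic p65 intensity ratio per well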); conditions: HUVEC TNFa-induced p65 nuclear translocation; cell count: measured here: nuclei count (cytotoxicity indicator), at 2.08 µM unless noted; inhibition: at 2 µM, stronger effect = higher value unless noted
[2] = reduction of polyQ htt aggregates in cells – imaging, exon1htt(103Q)mCFP cells, high-content imaging, primary screen (AID 483;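 active means visual image review flags a hit and inhibition of aggregation exceeds 20%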;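 further: compound exposure lasted 3 days before fixation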;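 on nuclei count: percent of the per-plate median nuclei count of sample wells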); conditions: exon1htt(103Q)mCFP cell line, aggregate imaging, at 2 µM; inhibition of aggregation: stronger effect = higher value; nuclei count: measured here: cell count, toxicity
[3] = endothelial E-selectin expression blockers – imaging, HUVEC, immunofluorescence, MLSMR starter and 10KST1 sets, primary screen (AID 487;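 active means visually confirmed hit in the image check and inhibition above 20%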;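 on inhibition: signal is fraction of cell area covered by stained E-selectin grains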;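 on nuclei count: 100% = median nuclei count of all wells on the same plate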); conditions: HUVEC TNFalpha-induced E-selectin immunofluorescence imaging, at 2 µM; inhibition: stronger effect = higher value; nuclei count: measured here: cell number, toxicity
[4] = Primary imaging screen for DUSP6 inhibitors that restore phospho-Erk in transfected HeLa cells, chemical complementation (AID 609;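 active means compounds giving at least 50% inhibition in the cell-based MKP-3 phosphatase rescue imaging test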;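 on inhibition: phospho-Erk level distribution per well compared with pooled transfected vehicle control wells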); conditions: HeLa MKP-3 transfected, phospho-Erk imaging KS statistic, at 10 µM
[5] = molecular target: Dual specificity protein phosphatase 6 (Homo sapiens) (UniProt Q16828); experiment: as above; conditions: HeLa MKP-3 transfected, phospho-Erk imaging KS statistic, at 10 µM, stronger effect = higher value
Chain of Dual specificity protein phosphatase 6 (Homo sapiens) (Q16828 whole entry, looked up): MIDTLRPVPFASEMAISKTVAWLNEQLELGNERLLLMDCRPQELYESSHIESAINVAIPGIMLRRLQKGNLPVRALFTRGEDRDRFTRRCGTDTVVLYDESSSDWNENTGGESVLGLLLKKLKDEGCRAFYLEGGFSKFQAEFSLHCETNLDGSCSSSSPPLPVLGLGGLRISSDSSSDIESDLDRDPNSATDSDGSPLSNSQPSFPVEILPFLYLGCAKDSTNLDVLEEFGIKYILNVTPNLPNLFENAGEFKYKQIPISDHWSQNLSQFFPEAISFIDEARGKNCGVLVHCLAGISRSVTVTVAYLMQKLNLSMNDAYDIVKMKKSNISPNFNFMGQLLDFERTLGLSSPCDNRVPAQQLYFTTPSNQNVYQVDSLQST

[6] = molecular target: Voltage-gated potassium channel subunit beta-2 (Rattus norvegicus) (UniProt P62483); experiment: inhibitors of rat Kvbeta2 reductase activity – biochemical, NADPH fluorescence, primary screen (AID 622;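 active means fluorescence slope higher than the sample average by over 3 SD, cut at about -0.22 in these data, passing the limit was not always enough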;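 further: slope of raw intensity against log time taken from 70 to 1610 s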); conditions: recombinant KvBeta, 4-cyanobenzaldehyde reduction, at 10 µM, stronger effect = higher value
Chain of Voltage-gated potassium channel subunit beta-2 (Rattus norvegicus) (P62483 whole entry, looked up): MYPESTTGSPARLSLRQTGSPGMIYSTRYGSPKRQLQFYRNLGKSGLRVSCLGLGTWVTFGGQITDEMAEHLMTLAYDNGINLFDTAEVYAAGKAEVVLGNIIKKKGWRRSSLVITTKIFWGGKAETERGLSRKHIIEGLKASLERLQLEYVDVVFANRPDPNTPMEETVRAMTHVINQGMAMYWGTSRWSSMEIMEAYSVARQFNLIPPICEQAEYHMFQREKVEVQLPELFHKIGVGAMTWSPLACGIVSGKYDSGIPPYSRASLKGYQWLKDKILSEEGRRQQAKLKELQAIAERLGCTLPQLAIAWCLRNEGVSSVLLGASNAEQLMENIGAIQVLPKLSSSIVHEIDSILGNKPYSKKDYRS

[7] = molecular target: Voltage-gated potassium channel subunit beta-2 (Rattus norvegicus) (UniProt P62483); experiment: enhancers of rat Kvbeta2 NADPH turnover – biochemical, NADPH fluorescence, primary screen (AID 623;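 active means NADPH fluorescence slope more negative than the mean of all samples by about 3 SD, 99.7% confidence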;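 further: fluorescence intensity change per second fitted from 20 to 320 s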); conditions: Recombinant KvBeta, NADPH fluorescence decrease slope, 10 min; at 10 µM; stronger effect = lower value
[8] = molecular target: Alpha-2C adrenergic receptor (Homo sapiens) (UniProt P18825); experiment: compounds altering alpha2C-coupled GIRK flux – cell-based, HEK293 alpha2C/GIRK1/2, thallium flux, primary screen (AID 624;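 active means fluorescence slope after compound addition differing from the mean of all screened samples at 99.7% confidence, in either direction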;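 further: slope of fluorescence ratio to pre-addition baseline per second over 15 to 24 s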); conditions: thallium flux BTC fluorescence, at 10 µM, actives lie on both sides
Chain of Alpha-2C adrenergic receptor (Homo sapiens) (P18825 whole entry, looked up): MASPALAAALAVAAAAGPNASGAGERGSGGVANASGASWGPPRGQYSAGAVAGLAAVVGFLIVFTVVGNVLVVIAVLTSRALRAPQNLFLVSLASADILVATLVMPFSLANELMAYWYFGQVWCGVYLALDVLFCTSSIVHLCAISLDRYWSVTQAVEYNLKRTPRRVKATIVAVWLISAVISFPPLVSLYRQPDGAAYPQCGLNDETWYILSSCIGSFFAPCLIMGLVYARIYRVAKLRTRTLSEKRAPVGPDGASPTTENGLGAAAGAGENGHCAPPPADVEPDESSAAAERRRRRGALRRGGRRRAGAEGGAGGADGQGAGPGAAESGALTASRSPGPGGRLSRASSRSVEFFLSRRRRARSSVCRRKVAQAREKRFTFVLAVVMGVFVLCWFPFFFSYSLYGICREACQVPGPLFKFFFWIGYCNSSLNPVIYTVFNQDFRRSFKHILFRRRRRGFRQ

[9] = inhibitors of larval lipid processing in zebrafish, primary screen, whole organism, PED6 fluorescence, gall bladder and intestine (AID 686;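 active means a full or partial loss of lipid-probe fluorescence in the fish gall bladder, intestine or both, judged by eye; inactive means no fluorescence loss, or compound toxic to the fish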;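 further: larvae 5 to 7 days old with five fish per well; signal comes from phospholipase A2 cleavage of quenched PED6 carried via bile; overnight exposure to compound and PED6 before scoring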); conditions: Zebrafish larvae PED6 lipid processing, fluorescence scoring
[10] = loss of swimming-algae plug formation – whole organism, Chlamydomonas reinhardtii, WT vs cilia-less mutant, absorbance, 96-well, primary screen (AID 463189); conditions: Chlamydomonas reinhardtii gravitaxis, OD600 absorbance, 2 days; at 10 µM; stronger effect = higher value;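 further: 0% = wild type cc124 cells in DMSO and 100% = ciliumless bld1 mutant cells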
[11] = blockers of RIG-like receptor reporter activation – cell-based, Sendai virus stimulus, luciferase, 10K MLSCN set, TLR/RLR signaling modifier project, primary screen (AID 602276;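 active means inhibition at or above 50% at 10 µM; inactive means inhibition below 50%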;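 further: firefly luciferase from ISG56 promoter only with Renilla not read in this screen; 0% = Sendai virus plus DMSO and 100% = medium plus DMSO without virus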); conditions: HEK293 RL24 IRF3 luciferase reporter, at 10 µM, stronger effect = higher value
[12] = TLR3 IRF3 reporter activation blockers – cell-based, poly I:C stimulus, luciferase, 10K MLSCN set, primary screen (AID 602277;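 active means inhibition of the reporter signal at or above 50%; inactive means inhibition below 50%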); conditions: HEK293-TLR3 RL24 IRF3 luciferase reporter, at 10 µM, stronger effect = higher value
[13] = molecular target: Muscarinic acetylcholine receptor M4 (Homo sapiens) (UniProt P08173); experiment: M4-linked GIRK flux change, two-sided – cell-based, HEK293 M4/GIRK, thallium flux, BTC-AM, M4 allosteric agonist project, primary screen (AID 625;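 active means fluorescence slope after compound addition differing from the mean of all tested samples at 99.7% confidence, mostly higher but some lower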;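 further: thallium influx through GIRK channels coupled to M4 in HEK293 cells with BTC-AM dye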); conditions: at 10 µM, actives lie on both sides
Chain of Muscarinic acetylcholine receptor M4 (Homo sapiens) (P08173 whole entry, looked up): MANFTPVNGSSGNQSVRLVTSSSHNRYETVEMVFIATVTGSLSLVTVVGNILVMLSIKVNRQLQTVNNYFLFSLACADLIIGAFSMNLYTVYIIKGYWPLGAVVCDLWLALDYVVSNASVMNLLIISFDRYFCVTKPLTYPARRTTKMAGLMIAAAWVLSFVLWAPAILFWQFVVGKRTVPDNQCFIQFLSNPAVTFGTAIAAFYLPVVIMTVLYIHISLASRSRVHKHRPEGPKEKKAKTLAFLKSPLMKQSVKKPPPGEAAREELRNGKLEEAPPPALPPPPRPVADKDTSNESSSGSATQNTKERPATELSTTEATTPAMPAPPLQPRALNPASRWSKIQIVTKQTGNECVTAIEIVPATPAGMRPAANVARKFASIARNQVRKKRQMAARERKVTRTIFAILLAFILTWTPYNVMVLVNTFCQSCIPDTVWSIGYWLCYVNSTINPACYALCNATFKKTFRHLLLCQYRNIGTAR

[14] = measured here: cell density z-score
[15] = measured here: nuclear c-Myc green intensity z-score
[16] = measured here: nuclear pErk red intensity z-score, stronger effect = higher value

| SMILES | cell count [1] | inhibition [1] | inhibition of aggregation [2] | nuclei count [2] | inhibition [3] | nuclei count [3] | z-score [4, 14] | z-score [4, 15] | z-score [4, 16] | inhibition [5] | fluorescence slope [6] | NADPH fluorescence slope [7] | slope [8] | outcome [9] | inhibition [10] | inhibition [11] | inhibition [12] | fluorescence slope [13] |
| --- | --- | --- | --- | --- | --- | --- | --- | --- | --- | --- | --- | --- | --- | --- | --- | --- | --- | --- |
| COc1ccc2[nH]cc(CCN(C)C)c2c1 | 560 | -3.3% (inactive) | -16.8% (inactive) | 95.6% | -34% (inactive) | 102% | -0.633 | 0.535 | 0.345 | 3.59% (inactive) | -0.516 (inactive) | 1.6e-07 (inactive) | 0.00666 (inactive) | inactive | 12.8% (inactive) and -9.88% (inactive) | 7.44% (inactive) | 13.2% (inactive) | – |
| C=CCn1c(O)c(C=NCCN(C)C)c(=O)[nH]c1=O | 342 | -5% (inactive) | -0.9% (inactive) | 97.7% | 9.5% (inactive) | 97.2% | 0.486 | -0.511 | -0.0175 | 19.3% (inactive) | -0.462 (inactive) | -0.000118 (inactive) | 0.00873 (inactive) | inactive | -19.1% (inactive) | -1.86% (inactive) | -11.3% (inactive) | – |
| CCC(COC(=O)c1cc(OC)c(OC)c(OC)c1)(c1ccccc1)N(C)C (stereo unspecified) | 445 | -6.3% (inactive) | 12.7% (inactive) | 92.2% | -6.1% (inactive) | 92.2% | -0.162 | 0.437 | -0.404 | 3.45% (inactive) | -0.498 (inactive) | -7.2e-05 (inactive) | 0.00446 (inactive) | inactive | -3.48% (inactive) | 1.96% (inactive) | 35% (inactive) | – |
| OCCOCC#CCN1CCOCC1 | 582 | 8.1% (inactive) | -15.3% (inactive) | 100% | -167% (inactive) | 137% | -0.584 | 1.05 | 0.188 | 17.8% (inactive) | -0.497 (inactive) | -5.8e-05 (inactive) | – | inactive | -6.14% (inactive) | 19.2% (inactive) | 20.5% (inactive) | 0.006 (inactive) |
| CCCC(=O)OCC[N+](C)(C)C | 626 | -8.2% (inactive) | -16.7% (inactive) | 111% | -31.1% (inactive) | 135% | 0.404 | -0.787 | 0.37 | 13.3% (inactive) | -0.481 (inactive) | 5e-06 (inactive) | 0.00561 (inactive) | inactive | 18.3% (inactive) | 21.4% (inactive) | 35% (inactive) | – |
| Cc1c(N=Cc2c(O)n(CCc3ccc(F)cc3)c(=O)[nH]c2=O)c(=O)n(-c2ccccc2)n1C | 647 | -28% (inactive) | – | – | -9.6% (inactive) | 155% | -1.16 | -1.2 | 1.06 | -0.624% (inactive) | -0.389 (inactive) | -4.5e-05 (inactive) | 0.0062 (inactive) | active; weak signal in gallbladder and intestine | 8% (inactive) | – | – | – |
| COc1ccc(C(=O)CN2CCOCC2)cc1F | 662 | -8.3% (inactive) | – | – | -111% (inactive) | 168% | -0.933 | 0.019 | -0.631 | 5.57% (inactive) | -0.506 (inactive) | -5.2e-05 (inactive) | 0.0047 (inactive) | inactive | 0.889% (inactive) | – | – | – |
| CC(=O)OC1(Cc2ccccc2)CN2CCC1c1ccccc12 (stereo unspecified) | 574 | -15.2% (inactive) | – | – | -118% (inactive) | 130% | 0.311 | -0.615 | 0.994 | -9.91% (inactive) | -0.516 (inactive) | -4e-05 (inactive) | 0.00421 (inactive) | inactive | 14.3% (inactive) | – | – | – |
| O=c1c(C=NCCN2CCNCC2)c(O)n(C2CCCCC2)c(=O)n1C1CCCCC1 | 583 | -5.8% (inactive) | – | – | -162% (inactive) | 138% | 0.0473 | 0.939 | 0.718 | 3.97% (inactive) | -0.516 (inactive) | -3.1e-05 (inactive) | 0.00535 (inactive) | inactive | 2.5% (inactive) | – | – | – |
| O=C1C2CCN(CC2)[C@@H]1Cc1ccc2ccccc2c1O | 542 | -18.4% (inactive) | – | – | -159% (inactive) | 135% | 0.277 | -1 | -0.726 | 9.91% (inactive) | -0.498 (inactive) | -6.4e-05 (inactive) | 0.00747 (inactive) | inactive | 9.49% (inactive) | – | – | – |
| O=c1[nH]c(=O)n(Cc2ccco2)c(O)c1C=NCCN1CCOCC1 | 680 | -12.4% (inactive) | – | – | -84.8% (inactive) | 179% | 0.97 | -1.61 | 0.194 | -8.95% (inactive) | -0.384 (inactive) | -2.1e-05 (inactive) | 0.00707 (inactive) | inactive | -10.1% (inactive) | – | – | – |
| O=c1[nH]c(O)c(C=NC2CCN(Cc3ccccc3)CC2)c(=O)[nH]1 | 422 | 0.5% (inactive) | – | – | -125% (inactive) | 167% | 0.26 | -1.34 | -0.141 | 4.25% (inactive) | -0.409 (inactive) | -7.4e-05 (inactive) | 0.00643 (inactive) | inactive | -1.61% (inactive) | – | – | – |
